D1 agonist: agonists of human D1 dopamine receptor. P21728. HEK293 T-REx D1 cells, calcium flux, agonist mode. activation, % at 2 µM. 360,000 compounds, 1% hits
Target sequence (P21728 whole entry, looked up): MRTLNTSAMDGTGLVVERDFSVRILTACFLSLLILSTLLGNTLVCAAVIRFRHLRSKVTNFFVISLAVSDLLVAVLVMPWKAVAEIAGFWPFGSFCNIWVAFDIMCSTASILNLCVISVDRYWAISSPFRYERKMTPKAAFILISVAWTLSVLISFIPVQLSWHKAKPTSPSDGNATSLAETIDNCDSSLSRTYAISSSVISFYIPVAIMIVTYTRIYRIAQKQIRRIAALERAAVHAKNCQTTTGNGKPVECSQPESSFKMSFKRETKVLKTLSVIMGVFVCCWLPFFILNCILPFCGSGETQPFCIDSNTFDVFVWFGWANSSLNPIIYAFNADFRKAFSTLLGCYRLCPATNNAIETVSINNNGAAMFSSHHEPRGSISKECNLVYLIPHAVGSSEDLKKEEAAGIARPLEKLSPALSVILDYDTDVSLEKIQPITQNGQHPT
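Tetracycline-induced HEK293 TREx D1 cells, force-coupled to calcium signalling, were dye-loaded with a no-wash calcium kit. Compound was pin-added after a 10 s baseline. Fluorescence was read kinetically at 1 cycle/s for 180 s, with calcium rises flagged as agonism.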
TRHR agonist: agonists of human TRH receptor; P34981; TRHR cells, calcium flux fluo-8, FDSS agonist mode; 360,000 compounds, 0.18% hits; activation, % at 2 µM
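Agonist-mode FDSS calcium read (Ex 480/Em 530, 1 s cycles) in 1536-well TRHR cells with fluo-8 dye, after 10-cycle baseline and 23 nL compound addition; TRH at EC20 (10 nM final) added afterwards for the enhancer phase.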
D1 antagonist: blocks dopamine activation of the human D1 receptor | AID 504652 | activity change, negative = inhibition, % at 10 µM | 360,000 compounds, 3.2% hits | HEK293 TREx D1 cells, calcium flux, dopamine EC80; stronger effect = lower value | P21728; in the data active means activity change below about -30%
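Antagonism measured as reduced calcium response to an EC80 dopamine addition following 180 s compound pre-read; cells were inducible HEK293 Trex D1 plated overnight at 30 C, read kinetically at 1 cycle/sec.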
TRHR PAM: allosterically enhances the human TRH receptor. TRHR cells, fluo-8 calcium fluorescence, EC20 TRH enhancement. enhancement, % at 2 µM. AID 493056. P34981. 360,000 compounds, 0.66% hits; in the data active means enhancement above about 30%
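Enhancer read-out: after compound pinning and an initial kinetic agonist-mode read, an EC20 of TRH (10 nM final) was injected and fluo-8 calcium signal (Ex 480/Em 530) followed at 1 s/cycle for 100 cycles in TRHR-expressing cells.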
D1 PAM: enhances dopamine response at the human D1 receptor. HEK293 TREx D1 cells, calcium flux, dopamine EC20 potentiation. 360,000 compounds, 0.036% hits. potentiation, % at 10 µM. P21728. AID 504651; in the data active means potentiation above about 30%
A number is an active result; – = inactive. A selection: hits, their analogues and other compounds. The true share with any hit is near 4.6%. Unless noted, no stated cut-off is given here; in the data, active means activation above about 30%; inactive means the rest.

SMILES	D1 agonist	TRHR agonist	D1 antagonist	TRHR PAM	D1 PAM
COc1ccc(Nc2oc(-c3ccc(COc4ccccc4C)o3)nc2C#N)cc1	–	–	–	–	–
N#C/C(=C/c1ccc(Cl)cc1)c1nc(-c2ccc(Br)cc2)cs1	–	–	–	–	–
CCOC(=O)Nc1c2ccccc2nc2ccccc12	–	–	–	–	–
O=C1c2c(Br)c(Br)c(Br)c(Br)c2C(=O)N1c1ccccn1	–	–	–	–	–
COc1cc(C(=O)NNC(=O)C2CSC3(C)CCC(=O)N23)cc(OC)c1OC (stereo unspecified)	–	–	-40	–	–
Cc1cc(Br)ccc1SCC(=O)OCC(=O)N1CCN(C(=O)c2ccco2)CC1	34.1	–	–	–	–
O=S(=O)(c1ccc(N2CCC(c3ccc(Cl)cc3)=N2)cc1)N(CCO)CCO	121.5	–	–	–	–
Cc1cc(C(=O)CSc2nnc(N)s2)c(C)n1C1CC1	–	–	–	–	–
Cn1c(=O)[nH]c(=O)c2c1nc(Br)n2CCSc1nnnn1-c1ccccc1	–	–	–	–	–
COc1cc2cc(C(=O)O)n(C)c2c(OC)c1OC	–	–	-37	–	–
Cc1ccc(S(=O)(=O)NNC(=O)C2Cc3c(ccc4ccccc34)O2)cc1 (stereo unspecified)	33	–	–	–	–
Cc1ccc(C(=O)N2CCC(C(=O)c3ccc(Cl)cc3)CC2)cc1	–	–	-44	–	–
O=C(Nc1nncs1)c1cccc(S(=O)(=O)N2CCc3ccccc32)c1	–	–	–	33	–
CCCCn1c(NC(=O)c2ccccc2)c(C#N)c2nc3ccccc3nc21	35	–	–	–	–
CCc1ccccc1N(CC(=O)NCCc1ccccc1)C(=O)CCC(=O)Nc1ccccn1	40	–	-30	–	–
Cc1nnc(N2C(=O)c3oc4ccccc4c(=O)c3C2c2ccc(F)cc2)s1 (stereo unspecified)	–	–	–	–	–
Cc1cc(Cl)c(S(=O)(=O)N2CCCC2)cc1OCC(=O)NC1CCCCC1	–	–	–	–	–
CCCNC(=O)C(=O)NCCC1=CCCCC1	–	–	–	–	–
NCC(O)(c1ccc(Cl)cc1)c1ccc(Cl)cc1	51	–	–	–	–
CCOc1cc(/C=N/NC(=O)c2ccncc2)ccc1OC(=O)c1ccccc1	–	–	-40	–	–
CN(C)CCCN(C(=O)c1ccc2c(c1)OCCO2)c1nc2ccc(Cl)cc2s1	33	–	–	–	–
CSc1ccc(C2c3[nH]c4ccccc4c3CCN2C(=O)CCC2CCCC2)cc1 (stereo unspecified)	–	–	–	–	–
CCC(CO)N=CC1=C(O)CC(c2ccccc2)CC1=O (stereo unspecified)	–	–	–	31.9	–
O=C(/C=C/c1ccccc1)OCC(=O)N1CCCC1	–	–	–	–	–
COc1ccc(-c2noc(CN(C)C3CCOCC3)n2)cc1	–	–	–	32	–
SMILES	D1 agonist	TRHR agonist	D1 antagonist	TRHR PAM	D1 PAM
CCOc1cc(C)c(C(C)C)cc1S(=O)(=O)N1CCN(C)CC1	–	–	–	–	–
CCNC(=O)C1CCCN1S(=O)(=O)c1ccc2ccccc2c1 (stereo unspecified)	–	–	–	–	–
COc1ccc(Nc2nc(NN)nc(Nc3ccc(OC)cc3)n2)cc1	–	–	-31	–	–
Cc1ccc(C2(C)NC(=O)N(CC(=O)c3ccc4c(c3)OCCO4)C2=O)cc1 (stereo unspecified)	–	–	-43	–	–
COc1ccc(-c2c3c(nc4sc(C(=O)Nc5cccc(OC)c5)c(N)c24)CC(C)(C)CC3=O)cc1	–	–	–	–	–
Cc1nc(SCCOc2ccccc2)[nH]c(=O)c1Cc1ccccc1	–	–	–	–	–
CC(C)(C)OC(=O)NCCc1nnc(SCc2ccccc2Cl)o1	–	–	-30.4	–	–
Cc1ccccc1CCNC(=O)C1CCCN(c2cnccn2)C1 (stereo unspecified)	–	–	–	–	–
Cc1cccc(NC(=O)CCN2CCCC(C)C2)c1 (stereo unspecified)	–	–	-72.0	–	–
COc1ccc(OCCCC(=O)Nc2cccc(SC)c2)cc1	–	–	-73	–	–
COCCN(Cc1cc2cc(C)c(C)cc2nc1Cl)C(=O)Nc1ccccc1	–	–	–	–	–
CCc1cccc(NC(=S)N(CCOC)C2CCN(C(C)=O)CC2)c1	–	–	–	–	–
O=C(Cn1cnc2ccccc2c1=O)c1ccc(Cl)cc1	–	–	-42	–	–
CCCCCCc1cc2cc(-c3nnc(-c4cccc(Cl)c4)o3)c(=O)oc2cc1O	129	72	–	–	–
NS(=O)(=O)c1ccc(CCNC(=O)CN2CCC(Cc3ccccc3)CC2)cc1	–	–	-44	–	–
COc1ccc2[nH]c(=O)c(CN(Cc3ccccc3)C(=S)NCC3CCCO3)cc2c1 (stereo unspecified)	–	–	–	35	–
CN(Cc1ccccc1F)C(=O)CN1CCN(S(=O)(=O)c2ccc3c(c2)OCCCO3)CC1	–	–	-31	–	–
CCCc1nc2ccccc2n1CCOc1ccccc1	–	–	-49.1	–	–
O=c1ccn(-c2cccc(C(F)(F)F)c2)nc1-c1ccn(-c2ccccc2)n1	–	–	-37.6	–	–
COc1ccc(-n2c(SCC(=O)Nc3cccc(C)c3C)nc3c([nH]c4ccccc43)c2=O)cc1	–	–	–	–	–
CC(=O)NC(=S)c1c(N)n(Cc2ccccc2)c(=O)n(C)c1=O	–	–	–	–	–
CCC(=O)O[C@@H]1CC(=O)O[C@H](C)CC=CC=C[C@@H](O)[C@H](C)C[C@H](CC=O)[C@H](O[C@H]2O[C@H](C)[C@@H](O[C@H]3C[C@@](C)(O)[C@@H](OC(=O)CC)[C@H](C)O3)[C@H](N(C)C)[C@H]2O)[C@H]1OC	–	–	–	–	–
COC(=O)c1sc(N)c(C(=O)OC)c1COC(=O)[C@@H](NS(=O)(=O)c1cccc(Cl)c1)C(C)C	–	–	–	–	–
c1ccc(-n2c(Sc3cnccn3)nnc2-c2cccs2)cc1	–	–	–	31	–
O=c1[nH]c(=O)n(C2CCCCC2)c(O)c1C1=Nc2ccccc2SC(c2ccccc2)C1 (stereo unspecified)	–	–	–	–	–
SMILES	D1 agonist	TRHR agonist	D1 antagonist	TRHR PAM	D1 PAM
CSc1cccc(NC(=O)CCCOc2ccc(Cl)cc2C)c1	–	–	–	–	–
CCc1ccc(NC(=O)CCS(=O)(=O)c2ccc3c(c2)oc(=O)n3C)cc1	–	–	-37	–	–
COC(=O)c1ccc(COC(=O)CCc2nc(-c3ccccc3)c(-c3ccccc3)o2)cc1	30	–	–	–	–
COc1ccc(NC(=O)CCCCCN2C(=O)[C@@H]3Cc4ccccc4CN3C2=O)cc1Cl	–	–	–	–	–
COCCNC(=O)c1ccc(CS(=O)(=O)c2c(Cl)cccc2Cl)o1	–	–	–	–	–
CCOC(=O)COc1ccc(F)cc1C(=O)c1ccn2nc(-c3ccc(Cl)cc3)cc2n1	–	–	–	–	–

Bioassay records from PubChem BioAssay.
